Experimental data published in article PMC12864922, “TDP-43 directly inhibits mRNA accumulation in neurites through modulation of mRNA stability”.
In all, about 9,900 sequences were measured (“r (bound/input frequency ratio)”: median about 0.7, highest 2% from about 6.5 on). This is one part of a sample in which the highest values are shown more often than they occur.

B1: ENSMUSG00000031028.417|Tub (ssRNA)
RNA: GGGAGUUCUACAGUCCGACGAUCGCUUCGAUAUCCGCAUGCUAUGGGUAGCAAAUUGGUGAGAAGAGCAGCCUAGUCUGUAAGAGUGCAGGGCAGCUGGAACCUUAGGCAGCUCCUCUGUAUGCUACCGGCUCCACACCCUAACACUCUCCACCCUCUGCUCCAAACCAGUUCUUCUGCAGAGUGGUGAUGUUAGCUUCCCCAGCUCCUCUCCAAGUCUAGCUUUUUCUGUCCUUCUGGCUCCAAGGUGCUCUGUGUCUGUGUGUGUGUGUCUGUCUGUGUGUGUGUGUGUCGAGGAAAGGGCCUCUUGCGGUCGCACUAGUGUGGAAUUCUCGGGUGUCAAGG
B2: ENSMUSG00000031028.419|Tub (ssRNA)
RNA: GGGAGUUCUACAGUCCGACGAUCGCUUCGAUAUCCGCAUGCUAUGGUGAGAAGAGCAGCCUAGUCUGUAAGAGUGCAGGGCAGCUGGAACCUUAGGCAGCUCCUCUGUAUGCUACCGGCUCCACACCCUAACACUCUCCACCCUCUGCUCCAAACCAGUUCUUCUGCAGAGUGGUGAUGUUAGCUUCCCCAGCUCCUCUCCAAGUCUAGCUUUUUCUGUCCUUCUGGCUCCAAGGUGCUCUGUGUCUGUGUGUGUGUGUCUGUCUGUGUGUGUGUGUGUCGAGGAAAGGGCAAUCUGCAAACACUCUUGCGGUCGCACUAGUGUGGAAUUCUCGGGUGUCAAGG
B3: ENSMUSG00000031028.418|Tub|70:74;204:208;210:222;228:242 (ssRNA)
RNA: GGGAGUUCUACAGUCCGACGAUCGCUUCGAUAUCCGCAUGCUAGCAAAUUGGUGAGAAGAGCAGCCUAGUCUGUAAGAGUGCAGGGCAGCUGGAACCUUAGGCAGCUCCUCUCAUACCUACCGGCUCCACACCCUAACACUCUCCACCCUCUGCUCCAAACCAGUUCUUCUGCAGAGUGGUGAUGUUAGCUUCCCCAGCUCCUCUCCAAGUCUAGCUUUUUCUGUCCUUCUGGCUCCAAGGUGCUCACACACACACACACACACACUGUCACACACACACACACACGAGGAAAGGGCAAUCUGCUCUUGCGGUCGCACUAGUGUGGAAUUCUCGGGUGUCAAGG
B4: ENSMUSG00000031028.420|Tub (ssRNA)
RNA: GGGAGUUCUACAGUCCGACGAUCGCUUCGAUAUCCGCAUGCUAGAAGAGCAGCCUAGUCUGUAAGAGUGCAGGGCAGCUGGAACCUUAGGCAGCUCCUCUGUAUGCUACCGGCUCCACACCCUAACACUCUCCACCCUCUGCUCCAAACCAGUUCUUCUGCAGAGUGGUGAUGUUAGCUUCCCCAGCUCCUCUCCAAGUCUAGCUUUUUCUGUCCUUCUGGCUCCAAGGUGCUCUGUGUCUGUGUGUGUGUGUCUGUCUGUGUGUGUGUGUGUCGAGGAAAGGGCAAUCUGCAAACAAUGAACCUCUUGCGGUCGCACUAGUGUGGAAUUCUCGGGUGUCAAGG
B5: ENSMUSG00000042529.435|Kcnj12|146:150 (ssRNA)
RNA: GGGAGUUCUACAGUCCGACGAUCGCUUCGAUAUCCGCAUGCUAAGAGAGAGAGAGAGAGAGAGAGAGAGAGAGAGAGAGAGAGCUGCACAGGAUGAAGCAGCUGCCCUGAGCCCAUCUGGUGCUGUGCACCUGGUCCUUGUCCAGCCGAGGGCCUGGGGGCAGAAGAACACACCAUAGGGAGGCCCUUCAUACGGUGUCUGCCCUAUGUGAGGUCAUAGAAUGUUAAAUCUAUUUUAAACGGUGAAACUGGAGAAUUUUCAUGUUAUUUUCAAUAAUAGUGGUAUCUAAAGAUGUAGGCAACACUCUUGCGGUCGCACUAGUGUGGAAUUCUCGGGUGUCAAGG
B6: ENSMUSG00000035202.98|Lars2 (ssRNA)
RNA: GGGAGUUCUACAGUCCGACGAUCGCUUCGAUAUCCGCAUGCUAUCCUGCUCAGUACGAGAGGAACCGCAGCUAGCUUGUGUCUCCAGUGUCUUUUACCAUCACAGGCCCUGGCUCUGUGCUACCUCCCUAGAAUACCUGUGGUUCAUCACCUUCAGCUCACACUCCAUUCAGACAAUGCUCACUUAGGCCUACAAGCAAGGGAGAGGCUUAAGCACAAGGUCUUUAAGCUUGAUACUGUGCCUGGUCUCAAUGCCUAGAAAUUCCAACUUAACUGUCGCUAUCAUAAAGGAUUUUAAAUUUUUCUCUUGCGGUCGCACUAGUGUGGAAUUCUCGGGUGUCAAGG
B7: ENSMUSG00000090935.628|Synj2bp (ssRNA)
RNA: GGGAGUUCUACAGUCCGACGAUCGCUUCGAUAUCCGCAUGCUAGUCUUAAACUGAUUAGUAACACUAUGACUUACCCUGAGAUCUAAGUAUUGCUAUAAAGAGACUGAAGAGGAGAGAAUAAAGUAUUUUCCUAGGACUACAUAGUUGGUAAAAGAGAAUCAUGAUUUAAACUCUGGACUAUGGAUGGCAGUAUCAGUAAUAUUCCCUCAUAGCUAGCAGUCCUCAUGCAAGGUCUCUGAACAAAAGCAACGUAUCACCUGCAAAUGCUUGGGUUUCAUCCCAUUCUUAUGGAGUGAGAUGAGCUCUUGCGGUCGCACUAGUGUGGAAUUCUCGGGUGUCAAGG
B8: ENSMUSG00000061578.1408|Ksr2|69:73 (ssRNA)
RNA: GGGAGUUCUACAGUCCGACGAUCGCUUCGAUAUCCGCAUGCUACUCCACGGACCUCAGGCCCACUGUUUUCUCCAUGUCUGUCUGUACUGACUGUUGCAGAAUGAGCUGAUCAUACAUCUUGAUUCUCCAUUUUCCUUCUGGACCACAUGUCUCUUCCUUUUCCUUUUUAGAUCUGUCUUGCUCUCUGUCUCUCUCACUCAUUGCCAACAUGUUGCUGGGAAAGAAUAUUUGAUUUAGAUGCCAAUCAGGAAGGCAAGUAGGAUGGAUGGAUGAGUGAGUGGAUAGGUAGGUAUAUAAAUGGACUCUUGCGGUCGCACUAGUGUGGAAUUCUCGGGUGUCAAGG
B9: ENSMUSG00000031028.69|Tub|109:121;139:143 (ssRNA)
RNA: GGGAGUUCUACAGUCCGACGAUCGCUUCGAUAUCCGCAUGCUAUGGAGGUACAGAGGGAGAGGAAGCACAAGCCUGGCUGCUGUGGCUCAGCCAUCCACUCAGCCUACGAGUCAGAGACAGUGGGUGUCCCGGGAAGCAGGGGUACAGUGACACACACACAUACUACAGGGCACUCAAGCUCAUACUAGAAAAAGCUCUGGUGGUCAGCAGAAAGCACUCCCACUUCAAAAGGGCCCAUUAGGCCCAAAGGGGGUUAGGAGUGGUAGGGAUAGGUGCGUGGCAGGUCCCUGCUAGGAUUGCAGCUCUUGCGGUCGCACUAGUGUGGAAUUCUCGGGUGUCAAGG

target: TDP-43 (Homo sapiens, UniProt Q13148 1-414); assay: RNA Bind-n-Seq with designed 260-mer pool; 25 mM Tris-HCl, 150 mM KCl, 3 mM MgCl2, BSA (printed 500 mg/mL), 20 units/mL SUPERase IN; pH not stated; 500 nM RNA pool, 1 h, 4 C; TDP-43 5, 50, 500 nM; high values mean tight binding; details: protein: recombinant; tags: SBP (GST cleaved off with PreScission; pGEX-GST-SBP)
Summary of the method: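 Recombinant SBP-tagged TDP-43 at 5, 50 or 500 nM was captured on streptavidin beads, then incubated 1 h at 4 °C with 500 nM of an in vitro-transcribed 260-nt 3′ UTR oligo pool in 25 mM Tris-HCl, 150 mM KCl, 3 mM MgCl2, BSA and SUPERase IN. Bound RNA was washed, eluted with biotin, reverse transcribed, PCR-amplified and sequenced. Binding is R, each oligo's mapped-read-normalized abundance in the bound sample divided by its abundance in input. Duplicates used two independent protein batches.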

TDP-43, sequence (Q13148 whole entry): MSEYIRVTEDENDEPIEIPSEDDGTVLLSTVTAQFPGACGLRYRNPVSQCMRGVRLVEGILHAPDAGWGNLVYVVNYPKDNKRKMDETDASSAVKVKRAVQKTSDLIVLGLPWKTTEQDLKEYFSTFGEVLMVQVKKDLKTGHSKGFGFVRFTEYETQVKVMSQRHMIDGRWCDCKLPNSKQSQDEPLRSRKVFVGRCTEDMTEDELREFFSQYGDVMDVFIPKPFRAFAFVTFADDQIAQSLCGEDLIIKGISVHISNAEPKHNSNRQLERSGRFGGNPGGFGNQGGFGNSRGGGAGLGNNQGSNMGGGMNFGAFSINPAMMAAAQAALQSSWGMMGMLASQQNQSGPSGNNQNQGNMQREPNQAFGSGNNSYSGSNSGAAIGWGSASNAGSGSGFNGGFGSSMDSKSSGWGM

| Binder | binding signal |
| --- | --- |
| B1 | 6.83 R (bound/input frequency ratio) |
| B2 | 5.95 R (bound/input frequency ratio) |
| B3 | 3.24 R (bound/input frequency ratio) |
| B4 | 7.33 R (bound/input frequency ratio) |
| B5 | 4.76 R (bound/input frequency ratio) |
| B6 | 0.339 R (bound/input frequency ratio) |
| B7 | 0.125 R (bound/input frequency ratio) |
| B8 | 0.845 R (bound/input frequency ratio) |
| B9 | 0.841 R (bound/input frequency ratio) |
